Test results reported in ChEMBL document CHEMBL4513216, “Probing the Open Global Health Chemical Diversity Library for Multistage-Active Starting Points for Next-Generation Antimalarials” (ACS Infect Dis, 2020).
In all, about 68,000 compounds went through this assay and about 2,700 (4%) showed an effect of 50% or more. This is one part of a sample in which strong results are shown more often than they occur.

Test system: Plasmodium berghei
Assay: Screen against P. berghei liver stage (PbLuc), transformed with Luciferase, at 2uM
Format: functional, HepG2
Details: tested at 2 uM

SMILES | INHIBITION [%]
COc1ccc(S(=O)(=O)NCCCc2nnc3nc(C)cc(C)n23)cc1 | 12.7
CCC(NC1CCCC1)c1ccc(S(C)(=O)=O)cc1 (stereo unspecified) | 58.65
COCCCN1CCCN(C(C)C(=O)Nc2cccc(I)c2)CC1 (stereo unspecified) | 42.76
CCOc1ccc(CNCC(O)c2ccccc2)cc1Cl (stereo unspecified) | 38.61
COc1ccc(Br)cc1NCC(=O)NC(C)(C#N)C1CC1 (stereo unspecified) | -0.46
COc1ccc2c(c1)CCCC2CC(=O)NCC(=O)O (stereo unspecified) | -35.22
CCn1ncc2[nH]c(-c3cc(OC)c(OC)cc3OC)nc21 | 13.04
O=C(C1CC(F)(F)C1)N1C[C@@H]2CN(CC3CC3)CCO[C@@H]2C1 | -14.21
O=C(CCC(F)(F)F)N1CCCC2(CCC(=O)N(CC3CC3)C2)C1 (stereo unspecified) | -6.04
CCc1nc(C2CCCN2Cc2nnc(C3CCC3)o2)no1 (stereo unspecified) | 16.26
c1cnc(N2CCC3(CCN(CC4CCOC4)CC3)CC2)nc1 (stereo unspecified) | 42.27
Cn1cc(CCNC(=O)NC2CCS(=O)(=O)C2)cn1 (stereo unspecified) | 0.3
CCN(CC1CCOC1)C(=O)c1ccccc1N1CCOCC1 (stereo unspecified) | -45.72
CC(C)=CCN1CCN(Cc2nccn2C)[C@H]2CS(=O)(=O)C[C@H]21 | 8.26
Cc1ccccc1-c1cc(C(=O)NCCN2CCCS2(=O)=O)[nH]n1 | 36.65
O=C(O)CSc1nnc(-c2ccn[nH]2)n1-c1ccccc1C(F)(F)F | -43.98
CC(C1CC1)N(C(=O)NCCCn1nc2ccccn2c1=O)C1CC1 (stereo unspecified) | 1.07
O=C1CCSCC(C(=O)N2CCN(C3CCCCC3)CC2)N1 (stereo unspecified) | 51.94
Cn1nc(Cn2cccn2)c2c1CN(Cc1ccoc1)C2 | 15.34
Cc1nccn1C1CCCN(C(=O)c2ccc3cc[nH]c3c2)C1 (stereo unspecified) | 74.35
O=C(NCCCN1CCOCC1)c1ccn(COc2ccc(Br)cc2)n1 | 12.84
COCCN1C[C@@H]2CC[C@H]1CN(Cc1ccc3ccccc3n1)C2 | 50.32
C1CCC(NCC2(N3CCOCC3)CCSC2)C1 (stereo unspecified) | -20.95
CCc1nc(CNC(C)Cn2cccn2)cs1 (stereo unspecified) | 55.7

SMILES | INHIBITION [%]
Cc1nn(C)cc1CCC(=O)N1CCCC(n2cncn2)C1 (stereo unspecified) | 26.71
COc1ccc(CN2CCC(CO)(Cc3ccc(Cl)cc3)CC2)c(O)c1 | 36.34
Cc1cc(-c2ccc(C(C)N3CCOCC3)cc2)cnc1N (stereo unspecified) | -38.09
O=C1NC2(CCN(Cc3cccnc3)CC2)CC1c1cccnc1 (stereo unspecified) | -22.79
Cc1ccc(N2CCCC(NCCCS(C)(=O)=O)C2)nn1 (stereo unspecified) | -15.77
O=C(Cc1ccc(F)cc1)NCCNCc1cccc(O)c1 | -49.9
Cc1cnn(CCNCc2ccc(OCc3cccnc3)cc2)c1 | 88.86
Cc1c(F)cccc1S(=O)(=O)N(C)CC(C)O (stereo unspecified) | 52.38
CCOc1ncccc1C(=O)N1CCCCC1c1nccs1 (stereo unspecified) | 67.59
Cc1n[nH]c(C)c1C1CCCN1C(=O)c1coc(Br)c1 (stereo unspecified) | 28.43
Cc1ccc(C(=O)N2CCc3ccc(=O)n(CCN(C)C)c3CC2)o1 | 5.77
Cc1cc(NC(=O)NCC(O)c2ccc(F)c(F)c2)n(C)n1 (stereo unspecified) | -12.19
COCC1c2c(cnn2C)CCN1Cc1ccsc1 (stereo unspecified) | -61.95
Cc1noc(C)c1CN1CC2(CCCCN2C)CC1=O (stereo unspecified) | 21.57
O=C(c1ccn(-c2cccc(F)c2)n1)N1CCN(CCO)CC1 | 19.12
CCCS(=O)(=O)N1CCC(n2nc(-c3cc(C)oc3C)ccc2=O)CC1 | -17.72
O=C(NCc1ccccc1)N1CCC2(CC(=O)N(c3ccsc3)C2)C1 (stereo unspecified) | 18.86
Cn1cnc(S(=O)(=O)NCC2(O)CCc3ccccc3C2)c1 (stereo unspecified) | 53.33
Cn1cnc2c1CCN(CCCOc1ccc(C#N)cc1)C2 | 40.29
Cc1ccc(C(O)CNC(=O)Nc2cc(C)nn2C)cc1 (stereo unspecified) | -15.64
Cc1cn(CC(=O)NC2CCC(C(=O)O)CC2)c2ccccc12 (stereo unspecified) | 0.13
Cn1ncnc1CNC1CCCc2cc(F)ccc21 (stereo unspecified) | -9.03
COCCN(C)C[C@@H]1CN(C(=O)c2cccc(C(F)(F)F)c2)C[C@@H]1CO | -20.58
CCc1ccc(C(=O)O)cc1S(=O)(=O)N(C)c1cccc(C)c1 | -2.2

SMILES | INHIBITION [%]
CNc1nnc(CCn2nc(C)c(Br)c2C)s1 | 6.05
CN(CCOc1ccc(C#N)cc1)CC1CCS(=O)(=O)C1 (stereo unspecified) | 14.59
O=S(=O)(NC1CCC12CCN(CC1CC1)CC2)c1ccccc1 (stereo unspecified) | -3.36
C1CCC(CNC2CCSCC2)(N2CCOCC2)CC1 | 60.13
CCCNC(c1cccnc1)c1ccc(F)c(C)c1 (stereo unspecified) | 62.36
C=C(C)COCCNC(=O)C1CCCN1C(C)=O (stereo unspecified) | 45.75
Cn1c(SCC2OCCc3ccccc32)n[nH]c1=O (stereo unspecified) | 54.53
CCN1CCN(C)C(=O)C12CCN(Cc1ccsc1)CC2 | 39.18
CN(C)C(C(=O)N1CCN(CCn2cccc2)CC1)c1cccc(F)c1 (stereo unspecified) | 69.67
C=C(C)CNc1ccc(C(=O)N(CC)Cc2nccn2C)cn1 | -13.51
COc1ccccc1N1CCN(CC[C@H](O)c2ccccc2)CC1=O | -23.57
Cc1ccc(N2CCOC(C)(C(=O)N(C)C)C2)nn1 (stereo unspecified) | 39.07
O=C(CSC1CCCC1)N1CCN(C(=O)C2CC2c2cccs2)CC1 (stereo unspecified) | 10.39
Cn1cccc1C(=O)N1CC2(CCN(C(=O)c3cccnc3)C2)C1 | 21.77
COCCN1CCC(CNC(=O)C2(c3cccc(C)c3)CC2)C1 (stereo unspecified) | 43.79
CC(=O)Nc1ccc2nc(-c3nccn3C[C@@H]3CCCO3)ccc2c1 | 25.13
Cc1ccc([C@@H]2CN(C(=O)c3ccsc3)C[C@H]2NC(=O)C2CC2)cc1 | 50.57
Cc1occc1C(=O)N1CCCS1(=O)=O | 29.41
CN(C)c1cc(C2CCCN(S(=O)(=O)c3cn(C)cn3)C2)ccn1 (stereo unspecified) | 36.15
CCc1nc2n(n1)CC(NCc1cc(OC)c3c(c1)OCO3)CC2 (stereo unspecified) | 40.24
O=C(NCCN1CCOCC1)c1ccc(-c2ccccc2)[nH]c1=O | 40.47
CCSCc1ccnc(NC(=O)C2CCCO2)c1 (stereo unspecified) | 31.62
NCC1CCCCN1C(=O)Cc1cccc(Cl)c1 (stereo unspecified) | -22.89
